Hits are enriched below; roughly 21% of the tested compounds scored in any of these assays.
Pf growth 48h = inhibits P. falciparum growth in the first generation, 48 h | P. falciparum luciferase growth in erythrocytes, 48 h | Potency, µM (titrated, usually from 28.7 µM), without a hit: at the top dose activity change, negative = inhibition, actives largely listed as inhibitors | 310,000 tested, 5.9% active | AID 504832; further: potency means the concentration at half of the fitted maximal effect; on the % scale 0 is the no-effect control and ±100 the full control effect
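A one-generation exposure of luciferase-tagged malaria parasites in RPMI 1640/Albumax erythrocyte culture, 37 C and 5% CO2. Inhibition is inferred from decreased luminescence after adding detection reagent.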
Shiga inhibitor = inhibitors of Shiga toxin in Vero cells | Vero cells, Shiga toxin protein synthesis inhibition reporter | inhibition, % at 38.7 µM | 290,000 tested, 9.2% active | AID 2315; in the data active means inhibition mostly above about 28%, no sharp cut-off; inactive means mostly below about 43%; further: 0% is about no effect
Cycloheximide cs = counter-screen hit for Shiga toxin inhibitors, cycloheximide; cell reporter, cycloheximide protein synthesis inhibition counterscreen; 300,000 tested, 12% active; AID 2314; max response, %; in the data active means max response mostly above about 13%, no sharp cut-off; inactive means mostly below about 14%; further: read at 38.3 µM for the half of the compounds with a filed dose; 0% is about no effect
Pf growth 96h = inhibits malaria parasite growth, 96 h; P. falciparum luciferase reporter growth, 96 h; Potency, µM (top dose mostly 28.7 µM), inactives show at the highest dose activity change, negative = inhibition, hits mostly inhibitors; 320,000 tested, 6.9% active; AID 504834; further: potency means the concentration at half of the fitted maximal effect; on the % scale 0 is the no-effect control and ±100 the full control effect
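Luminescence readout: decreased luciferase signal marks inhibited growth of reporter-expressing P. falciparum in infected red cells (2% hematocrit, 0.05% parasitemia final), exposed to compound two generations (96 h, 37 C, 5% CO2).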
NS1 function inh = inhibitors of influenza NS1 protein function; 270,000 tested, 0.4% active; AID 2326; Potency, µM (titrated, usually from 46.1 µM), for the others: at the highest dose activity, positive = more growth; calls by dose curve; further: potency means the concentration at half of the fitted maximal effect; actives are rising curves; nearly all actives have a fitted effect of over 50% in size
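Read-out: OD600 growth recovery of NS1-expressing budding yeast. Cells grown overnight at 30C in -URA glucose medium, washed, resuspended and diluted 1:100 in 2% galactose assay medium, pH 6.0. Same strain lacking NS1 served as positive control.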
Starred values were filed as active, the others as inactive. Unless noted, the call rests on the fitted dose curve; in most records, active means well fitted inhibition curve with a large enough effect; inconclusive means small, poorly fitted or top-dose-only effect, or another doubt; inactive means no such curve, though single readings can be large or run the other way.

`Cc1ccc(N2C(=O)[C@@H]3C(C(=O)C(c4ccccc4)c4ccccc4)=NN[C@@H]3C2=O)cc1` gave Pf growth 48h -5.6%, Shiga inhibitor -3.9, Cycloheximide cs -1.2, Pf growth 96h inconclusive and NS1 function inh 23.7%.
For c1ccc(Nc2nc(NCC3CCCO3)c3ccccc3n2)cc1 (stereo not drawn) the results were Pf growth 48h inconclusive, Shiga inhibitor 13.3, Cycloheximide cs 9.4 and Pf growth 96h 9.0%.
For CCOC(=O)c1c(C)nc2c(c1-c1ccc(Cl)cc1)C(=O)CC(C)(C)C2 the results were Pf growth 48h inconclusive, Shiga inhibitor -17.0, Cycloheximide cs -1.0, Pf growth 96h 119.3% and NS1 function inh -16.9%.
For CSc1ccccc1-c1n[nH]c(=S)o1 the results were Pf growth 48h 13.1µM*, Shiga inhibitor -13.2, Cycloheximide cs -5.1 and Pf growth 96h 38.4%.
For O=C1C(Cl)=C(Nc2ccccc2O)C(=O)N1c1ccccc1 the results were Pf growth 48h inconclusive, Shiga inhibitor 66.6*, Cycloheximide cs 44.5*, Pf growth 96h 7.2% and NS1 function inh -187.2%.
CCOc1ccc(C(=O)Nc2ccc(-c3nc4ccccc4[nH]3)cc2)cc1[N+](=O)[O-] was read as Pf growth 48h 1.85µM*, Shiga inhibitor -5.1, Cycloheximide cs -2.6, Pf growth 96h -18.1% and NS1 function inh 24.5%.
`Cc1cccc(N2CCC(N=CN(C)C)=N2)c1` gave Pf growth 48h 45.7%, Shiga inhibitor 99.6*, Cycloheximide cs 41.3* and Pf growth 96h 6.5%.
For O=C(/C=C/c1ccc[nH]1)c1ccccc1 the results were Pf growth 48h 101.9%, Shiga inhibitor 68.1*, Cycloheximide cs 36.6* and Pf growth 96h 90.5%.
`N#Cc1ccc(OCC(=O)OCC(=O)c2ccc[nH]2)cc1` gave Pf growth 48h 5.4% and Pf growth 96h 55.8%.
For Oc1ccc(/C=N/Nc2ccnc3cc(Cl)ccc23)c(O)c1 the results were Pf growth 48h 0.586µM*, Shiga inhibitor 37.6*, Cycloheximide cs 22.6*, Pf growth 96h 0.37µM* and NS1 function inh -13.1%.
`Cn1c(=O)c2c(nc(SCC(=O)N3CCCCCC3)n2C)n(C)c1=O` gave Pf growth 48h 4.4%, Shiga inhibitor 2.9, Cycloheximide cs -3.5, Pf growth 96h 0.4% and NS1 function inh -11.6%.
Screening COc1ccc(Nc2oc(COc3ccc(C)cc3)nc2C#N)cc1 returned Pf growth 48h inconclusive, Shiga inhibitor 41.1*, Cycloheximide cs 16.3, Pf growth 96h 76.5% and NS1 function inh 3.8%.
CCS(=O)(=O)N1Cc2ccccc2CC1C(=O)Nc1ccc(F)c(F)c1 (stereo not drawn) was read as Pf growth 48h 27.3%, Shiga inhibitor 81.8*, Cycloheximide cs 37.0*, Pf growth 96h 51.5% and NS1 function inh -0.9%.
Screening CCCN1CCC(NC(=S)Nc2ccc(S(N)(=O)=O)cc2)CC1 returned Pf growth 48h -1.2%, Shiga inhibitor -1.6, Cycloheximide cs -1.0, Pf growth 96h -24.6% and NS1 function inh 5.0%.
`Cc1c(C(=O)N2CCN(C(c3ccccc3)c3ccccc3)CC2)oc2ccccc12` gave Pf growth 48h 6.57µM* and Pf growth 96h 14.7µM*.
Screening CCN(C(=O)COC(=O)c1cnc(C)cn1)C1CCS(=O)(=O)C1 (stereo not drawn) returned Pf growth 48h -9.5% and Pf growth 96h 3.2%.
For COc1ccc(CNC(=O)C2CC(O)CN2C(=O)Nc2ccccc2)cc1 (stereo not drawn) the results were Pf growth 48h 9.7%, Shiga inhibitor -2.9, Cycloheximide cs -1.6, Pf growth 96h 198.9% and NS1 function inh 3.7%.
`COc1ccc(Nc2oc(COc3ccc(OC)cc3)nc2C#N)cc1` gave Pf growth 48h inconclusive, Shiga inhibitor 2.9, Cycloheximide cs -2.4, Pf growth 96h 24.9% and NS1 function inh 2.7%.
For O=C(/C=C/c1ccc(S(=O)(=O)N2CCOCC2)cc1)N1CCN(c2ccccc2)CC1 the results were Pf growth 48h inconclusive, Shiga inhibitor -5.3, Cycloheximide cs -3.3, Pf growth 96h -16.6% and NS1 function inh 5.8%.
CC(=O)c1ccc2noc(-c3ccccc3)c2c1 was read as Pf growth 48h -22.5%, Shiga inhibitor 32.8, Cycloheximide cs 13.5, Pf growth 96h 262.5% and NS1 function inh -6.3%.
Screening COC(=O)[C@@]12CCCN1[C@H](c1ccc(-c3cccc(Cl)c3)c(OC)c1)[C@H]1C(=O)N(C)C(=O)[C@H]12 returned Pf growth 48h 2.33µM* and Pf growth 96h 0.329µM*.

Bioassay records as filed in PubChem BioAssay.
